The target of assay [1] is T1, cGMP-dependent protein kinase 1 (Homo sapiens) (UniProt Q13976).
T1 sequence (whole entry): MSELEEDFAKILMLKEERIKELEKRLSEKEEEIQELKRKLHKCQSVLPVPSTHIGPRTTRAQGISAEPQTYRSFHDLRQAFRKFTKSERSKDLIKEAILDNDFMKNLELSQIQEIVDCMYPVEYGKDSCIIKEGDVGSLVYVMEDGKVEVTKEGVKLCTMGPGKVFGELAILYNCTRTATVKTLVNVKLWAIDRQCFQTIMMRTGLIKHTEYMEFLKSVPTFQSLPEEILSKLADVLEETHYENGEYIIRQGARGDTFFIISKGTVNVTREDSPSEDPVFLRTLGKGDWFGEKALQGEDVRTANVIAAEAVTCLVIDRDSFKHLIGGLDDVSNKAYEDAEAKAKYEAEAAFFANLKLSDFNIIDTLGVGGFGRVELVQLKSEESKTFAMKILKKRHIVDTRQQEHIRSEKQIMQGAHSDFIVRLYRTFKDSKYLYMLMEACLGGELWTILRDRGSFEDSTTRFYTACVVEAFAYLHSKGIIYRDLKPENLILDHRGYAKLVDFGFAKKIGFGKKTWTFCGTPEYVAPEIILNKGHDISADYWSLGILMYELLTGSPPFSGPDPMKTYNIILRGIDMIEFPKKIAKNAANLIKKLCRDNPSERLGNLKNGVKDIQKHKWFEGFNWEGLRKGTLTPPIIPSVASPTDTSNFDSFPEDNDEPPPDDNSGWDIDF
The note with it: at 1 µM.

Assay [2] deals with T1, cGMP-dependent protein kinase 1 (Homo sapiens). The note with it: at 10 µM.
For assay [3] the target is unchanged. The settings on record: at 1 µM. The source holds these as a separate data set.
For assay [4] the target is unchanged. The settings on record: at 10 µM. The source holds these as a separate data set.
Assay [5] deals with T2, MAP kinase-activated protein kinase 5 (Homo sapiens) (UniProt Q8IW41).
T2 sequence (whole entry): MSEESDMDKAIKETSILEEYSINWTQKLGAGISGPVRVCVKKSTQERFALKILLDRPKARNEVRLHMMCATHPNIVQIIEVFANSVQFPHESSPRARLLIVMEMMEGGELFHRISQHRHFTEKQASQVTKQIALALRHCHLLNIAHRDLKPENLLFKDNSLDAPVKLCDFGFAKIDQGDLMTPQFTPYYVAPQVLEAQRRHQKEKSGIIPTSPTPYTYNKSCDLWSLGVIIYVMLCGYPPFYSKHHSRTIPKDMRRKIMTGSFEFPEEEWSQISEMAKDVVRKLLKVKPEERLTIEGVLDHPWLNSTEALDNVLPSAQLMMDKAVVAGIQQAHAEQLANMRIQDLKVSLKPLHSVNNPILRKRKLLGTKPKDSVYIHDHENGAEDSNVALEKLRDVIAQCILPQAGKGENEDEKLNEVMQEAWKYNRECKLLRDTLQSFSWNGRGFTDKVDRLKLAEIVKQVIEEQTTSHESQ
The note with it: at 1 µM.

In assay [6] the target is T2, MAP kinase-activated protein kinase 5 (Homo sapiens). The note with it: at 10 µM.
In assay [7] the target is Serine/threonine-protein kinase N2 (Homo sapiens) (UniProt Q16513). The note with it: at 1 µM.
Serine/threonine-protein kinase N2 (Homo sapiens), sequence (Q16513 whole entry, looked up): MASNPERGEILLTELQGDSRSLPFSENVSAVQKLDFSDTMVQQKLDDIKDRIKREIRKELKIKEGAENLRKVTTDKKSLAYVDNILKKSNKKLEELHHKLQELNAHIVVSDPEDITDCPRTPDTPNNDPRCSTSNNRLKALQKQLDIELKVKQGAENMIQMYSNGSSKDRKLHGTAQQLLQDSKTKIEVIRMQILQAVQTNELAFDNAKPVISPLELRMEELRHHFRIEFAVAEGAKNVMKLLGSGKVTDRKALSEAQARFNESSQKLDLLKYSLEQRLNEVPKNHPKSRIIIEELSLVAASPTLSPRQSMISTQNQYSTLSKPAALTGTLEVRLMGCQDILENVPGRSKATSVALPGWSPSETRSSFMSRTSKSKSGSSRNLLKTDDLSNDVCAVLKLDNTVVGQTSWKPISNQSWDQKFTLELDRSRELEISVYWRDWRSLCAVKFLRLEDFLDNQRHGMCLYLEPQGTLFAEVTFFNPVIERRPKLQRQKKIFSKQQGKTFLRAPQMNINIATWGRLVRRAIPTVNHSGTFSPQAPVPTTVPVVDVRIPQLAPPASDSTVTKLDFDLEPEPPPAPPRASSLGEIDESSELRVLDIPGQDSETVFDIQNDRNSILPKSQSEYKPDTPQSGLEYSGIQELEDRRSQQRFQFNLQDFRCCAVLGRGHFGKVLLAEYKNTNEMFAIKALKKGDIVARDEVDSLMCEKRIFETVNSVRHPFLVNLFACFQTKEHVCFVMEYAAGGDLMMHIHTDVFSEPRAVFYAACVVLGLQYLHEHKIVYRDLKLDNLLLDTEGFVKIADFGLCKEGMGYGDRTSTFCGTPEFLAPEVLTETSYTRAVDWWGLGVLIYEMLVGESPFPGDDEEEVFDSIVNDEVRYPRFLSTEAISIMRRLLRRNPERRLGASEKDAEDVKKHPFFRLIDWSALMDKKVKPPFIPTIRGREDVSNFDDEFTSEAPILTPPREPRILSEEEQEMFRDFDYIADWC
For assay [8] the target is unchanged. The note with it: at 10 µM.
Assay [9] addresses Tyrosine-protein kinase FRK (Homo sapiens) (UniProt P42685). The note with it: at 1 µM.
The target is the same in assay [10]. The settings on record: at 10 µM.
Assay [11] has as its target T3, Phosphorylase b kinase gamma catalytic chain, liver/testis isoform (Homo sapiens) (UniProt P15735).
T3 sequence (whole entry): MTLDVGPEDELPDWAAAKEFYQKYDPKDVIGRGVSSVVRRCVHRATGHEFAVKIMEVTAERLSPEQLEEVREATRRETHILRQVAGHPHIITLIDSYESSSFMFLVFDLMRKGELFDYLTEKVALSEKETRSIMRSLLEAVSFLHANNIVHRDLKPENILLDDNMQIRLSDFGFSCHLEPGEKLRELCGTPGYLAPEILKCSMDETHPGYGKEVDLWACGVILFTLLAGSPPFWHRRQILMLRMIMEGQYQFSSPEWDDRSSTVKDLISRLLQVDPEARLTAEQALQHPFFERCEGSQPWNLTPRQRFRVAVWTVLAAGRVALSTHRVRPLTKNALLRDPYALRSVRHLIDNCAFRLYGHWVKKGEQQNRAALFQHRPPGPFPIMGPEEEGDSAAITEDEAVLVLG
The settings on record: at 1 µM.

Assay [12] deals with T3, Phosphorylase b kinase gamma catalytic chain, liver/testis isoform (Homo sapiens). The note with it: at 10 µM.
In assay [13] the target is Serine/threonine-protein kinase pim-1 (Homo sapiens) (UniProt P11309). The note with it: at 1 µM.
Serine/threonine-protein kinase pim-1 (Homo sapiens), sequence (P11309 whole entry, looked up): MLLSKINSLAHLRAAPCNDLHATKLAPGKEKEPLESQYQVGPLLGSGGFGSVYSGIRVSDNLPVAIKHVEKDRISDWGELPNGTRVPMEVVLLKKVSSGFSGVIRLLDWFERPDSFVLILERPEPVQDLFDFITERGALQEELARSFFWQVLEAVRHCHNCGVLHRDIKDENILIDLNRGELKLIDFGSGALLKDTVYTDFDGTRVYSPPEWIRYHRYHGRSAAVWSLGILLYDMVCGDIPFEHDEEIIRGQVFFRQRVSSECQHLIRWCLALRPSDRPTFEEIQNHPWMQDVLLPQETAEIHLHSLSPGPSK
Assay [14] has the same target. The settings on record: at 10 µM.
Assay [15] concerns the target Serine/threonine-protein kinase pim-2 (Homo sapiens) (UniProt Q9P1W9). The settings on record: at 1 µM.
Assay [16] shares this target. The note with it: at 10 µM.
Assay [17] deals with Serine/threonine-protein kinase pim-3 (Homo sapiens) (UniProt Q86V86). The settings on record: at 1 µM.
The target is the same in assay [18]. The settings on record: at 10 µM.
For assay [19], the target named is Serine/threonine-protein kinase PLK1 (Homo sapiens) (UniProt P53350). The settings on record: at 1 µM.
Serine/threonine-protein kinase PLK1 (Homo sapiens), sequence (P53350 whole entry): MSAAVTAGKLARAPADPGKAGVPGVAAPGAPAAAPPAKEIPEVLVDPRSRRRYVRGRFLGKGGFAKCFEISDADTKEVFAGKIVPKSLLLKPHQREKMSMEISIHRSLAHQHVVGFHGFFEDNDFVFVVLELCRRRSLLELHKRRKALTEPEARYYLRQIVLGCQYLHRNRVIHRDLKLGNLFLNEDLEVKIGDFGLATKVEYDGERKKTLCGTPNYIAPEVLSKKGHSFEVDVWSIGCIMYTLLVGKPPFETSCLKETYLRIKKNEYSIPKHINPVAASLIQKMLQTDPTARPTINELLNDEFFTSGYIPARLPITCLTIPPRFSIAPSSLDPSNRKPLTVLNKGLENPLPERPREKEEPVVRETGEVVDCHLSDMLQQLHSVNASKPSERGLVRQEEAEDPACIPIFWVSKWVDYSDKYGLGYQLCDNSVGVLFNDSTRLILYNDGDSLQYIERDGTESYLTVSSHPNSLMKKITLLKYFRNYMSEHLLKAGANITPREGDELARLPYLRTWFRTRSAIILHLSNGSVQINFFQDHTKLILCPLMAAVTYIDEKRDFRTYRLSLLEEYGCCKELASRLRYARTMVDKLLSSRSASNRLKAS
Assay [20] has the same target. The settings on record: at 10 µM.

Drawing on ChEMBL document CHEMBL2218924, “A broad activity screen in support of a chemogenomic map for kinase signalling research and drug discovery” (Biochem J, 2013), this text covers residual activity for seven molecules.

Tyrosine-protein kinase FRK (Homo sapiens), sequence (P42685 whole entry): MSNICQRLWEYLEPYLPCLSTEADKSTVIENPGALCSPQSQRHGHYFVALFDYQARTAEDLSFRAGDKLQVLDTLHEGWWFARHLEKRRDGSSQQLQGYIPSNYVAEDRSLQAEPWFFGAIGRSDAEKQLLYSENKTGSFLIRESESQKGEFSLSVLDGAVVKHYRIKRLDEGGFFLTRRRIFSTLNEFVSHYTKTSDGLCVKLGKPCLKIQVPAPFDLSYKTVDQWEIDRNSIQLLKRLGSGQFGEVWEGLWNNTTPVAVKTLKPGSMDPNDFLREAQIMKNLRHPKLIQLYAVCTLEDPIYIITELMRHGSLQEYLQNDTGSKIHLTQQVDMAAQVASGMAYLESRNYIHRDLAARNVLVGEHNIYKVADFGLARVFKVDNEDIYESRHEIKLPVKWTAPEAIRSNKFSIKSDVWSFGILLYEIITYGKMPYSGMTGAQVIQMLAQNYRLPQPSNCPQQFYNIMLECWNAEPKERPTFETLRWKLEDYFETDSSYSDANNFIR
Serine/threonine-protein kinase pim-2 (Homo sapiens), sequence (Q9P1W9 whole entry, looked up): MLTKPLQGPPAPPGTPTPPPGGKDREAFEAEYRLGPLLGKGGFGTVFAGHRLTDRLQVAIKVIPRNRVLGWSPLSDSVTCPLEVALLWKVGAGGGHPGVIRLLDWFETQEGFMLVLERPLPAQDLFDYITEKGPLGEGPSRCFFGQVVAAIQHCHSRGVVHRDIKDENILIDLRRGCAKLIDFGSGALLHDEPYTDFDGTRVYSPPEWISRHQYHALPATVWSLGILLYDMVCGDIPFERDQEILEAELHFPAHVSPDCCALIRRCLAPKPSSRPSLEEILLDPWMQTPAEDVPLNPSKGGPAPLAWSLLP

In the case of `COc1ccc(C(=O)Nc2sc3c(c2C(N)=O)CCCC3)cc1OC`, the residual activity amounted to 104% in assay [1]; 88% in assay [2]; 79% in [3]; 90% in [4]; 59% in assay [5]; 76% in assay [6]. The residual activity amounted to 88% in assay [7]; 114% in [8]; 91% in assay [9]; 80% in assay [10]; 78% in assay [11]; 84% in assay [12]. Besides, the residual activity amounted to 80% in [13]; 97% in assay [14]; 87% in assay [15]; 114% in assay [16]; 92% in assay [17]; 97% in assay [18]. Also, the residual activity in [19] was found to be 94%; in assay [20], 75%.

Take `Cn1cnc2cc3c(Nc4cccc(Br)c4)ncnc3cc21`: the residual activity in [1] stood at 115%; in assay [2], 87%; in assay [3] it was 93%; in assay [4], 88%; in [5] it was 78%; in assay [6] it was 78%. For the same molecule, the residual activity in assay [7] came to 101%; in [8] it was 97%; in assay [9], 72%; in assay [10], 28%; in assay [11] it was 95%; in assay [12], 98%. For the same molecule, the residual activity is 75% in [13]; 63% in assay [14]; 84% in [15]; 97% in [16]; 92% in assay [17]; 88% in assay [18]. Further, the residual activity in assay [19] was determined as 105%; in assay [20], 82%.

In the case of `CCOc1cc2ncnc(Nc3cccc(Br)c3)c2cc1OCC`, the residual activity in assay [1] is 108%; in assay [2], 91%; in [3], 95%; in assay [4] it was 66%; in assay [5] it was 79%; in assay [6], 82%. Further, the residual activity turned out to be 93% in [7]; 79% in [8]; 40% in [9]; 5% in assay [10]; 92% in assay [11]; 108% in assay [12]. The residual activity in assay [13] worked out at 65%; in assay [14], 57%; in assay [15] it was 92%; in assay [16], 79%; in [17], 96%; in assay [18], 94%. The residual activity in [19] was 80%; in assay [20], 81%.

`COc1cc2ncnc(N3CCN(C(=O)Nc4ccc(Oc5ccccc5)cc4)CC3)c2cc1OC`: the residual activity was determined as 99% in assay [1]; 110% in assay [2]; 68% in [3]; 72% in assay [4]; 78% in assay [5]; 79% in assay [6]. The residual activity stood at 88% in assay [7]; 112% in [8]; 96% in assay [9]; 127% in [10]; 103% in [11]; 122% in assay [12]. The residual activity in assay [13] amounted to 111%; in assay [14] it was 122%; in assay [15] it was 92%; in assay [16] it was 149%; in [17], 91%; in assay [18], 93%. In addition, the residual activity in assay [19] is 63%; in assay [20], 61%.

Take `O=[N+]([O-])c1ccc(-c2nc(-c3ccc(F)cc3)c(-c3ccncc3)[nH]2)cc1`: the residual activity in assay [1] came out at 98%; in assay [2] it was 103%; in [3], 105%; in assay [4], 92%; in [5], 112%; in [6], 107%. Besides, the residual activity in assay [7] came out at 119%; in assay [8] it was 93%; in assay [9], 57%; in [10], 60%; in assay [11], 98%; in [12], 91%. For the same molecule, the residual activity in [13] turned out to be 99%; in assay [14], 85%; in assay [15], 127%; in [16], 139%; in [17], 86%; in assay [18] it was 95%. The values for the residual activity in [19] and in assay [20] were 88% and 80%, respectively.

Consider `O=C1Nc2cc(Br)ccc2/C1=C1/Nc2ccccc2/C1=N\O`, for which the residual activity was determined as 90% in [1]; 109% in [2]; 78% in [3]; 61% in assay [4]; 76% in assay [5]; 90% in [6]. Further, the residual activity in [7] was 75%; in assay [8], 92%; in assay [9], 2%; in assay [10] it was 0%; in assay [11] it was 55%; in assay [12] it was 24%. Besides, the residual activity came to 67% in [13]; 78% in [14]; 106% in assay [15]; 85% in assay [16]; 78% in assay [17]; 81% in assay [18]. In addition, the residual activity in [19] was determined as 79%; in [20] it was 81%.

On to `Cc1ccc(NC2=CC(=O)c3sc(C)nc3C2=O)cc1`, for which the residual activity in assay [1] was determined as 91%; in assay [2] it was 95%; in [3], 105%; in [4], 88%; in [5] it was 110%; in assay [6], 114%. Also, the residual activity in assay [7] was determined as 93%; in assay [8] it was 89%; in [9] it was 87%; in [10] it was 90%; in assay [11] it was 114%; in [12], 92%. Also, the residual activity in [13] came to 94%; in assay [14], 85%; in [15], 99%; in assay [16], 111%; in assay [17] it was 91%; in assay [18], 92%. Moreover, the residual activity worked out at 87% in [19] and 89% in assay [20].
